Measured values: PubChem BioAssay (NCATS)
Inconclusive results are not listed. Calls of active or inactive are those of the source. The call rests on the fitted dose curve.
Potency means the concentration at half of the fitted maximal effect.

Assay: Cell Viability - SK-N-SH (AID 435);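 further: compound exposure lasted 40 h at 37 °C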
Conditions: SK-N-SH neuroblastoma cell viability qHTS
From the text: NIH Chemical Genomics Center [NCGC]
NIH Molecular Libraries Screening Centers Network [MLSCN]
National Institutes of Environmental Health Sciences [NIEHS]
National Toxicology Program [NTP]
We have developed a 1536-well cell-based assay for quantitative high throughput screening (qHTS) against a number of cell lines to determine in vitro cytotoxicity of small molecules. This particular assay uses the SK-N-SH cell line which is derived from human neuroblastoma.
NCGC Assay Protocol Summary:
The CellTiter-Glo luminescent cell viability assay (Promega) is a homogeneous method to measure the number of viable cells in culture. The end point readout of this assay is based on quantitation of intracellular ATP, an indicator of metabolic activity, using the luciferase reaction. Luciferase catalyzes the oxidation of beetle Luciferin to oxyluciferin and light in the presence of ATP. The luminescent signal is proportional to amount of ATP present.
Using the CellTiter-Glo luminescent cell viability assay, the amount of cellular ATP was measured in the SK-N-SH cell line with complete culture medium following compound treatment for 40 hours. The assay was performed in opaque white Kalypsys 1536-well plates. In the screen, tamoxifen and doxorubicin were used as positive controls. Library compounds were measured for their ability to cause acute toxicity in the cell line, as reflected by a decrease in intracellular ATP levels, in a concentration-dependent manner. Data were normalized to the controls for basal activity (DMSO only) and 100% inhibition (100 uM tamoxifen). AC50 values were determined from concentration-response data modeled with the standard Hill equation.
qHTS protocol fo CellTiter Glo SK-N-SH cellular assay
[Step] [Parameter] [Value] [Description]
1. Reagent; 5 uL; 1500 SK-N-SH cells/well
2. Time; 5 hr; 37 °C incubation
4. Controls; 23 nL; Tamoxifen 0.34 uM to 100 uM & Doxorubicin 0.02 nM to 100 uM
5. Time; 40 hr; 37 °C incubation
6. Reagent; 5 uL; CellTiter Glo reagent
7. Time; 20 min; Room Temperature
8. Detection; Luminescence; Viewlux plate reader
Keywords: cell viability, cytotoxicity, SK-N-SH cell line, luminescence, NTPHTS, NTPHTS_NCGC, NIEHS, EPA, DSSTox, MLSMR, MLSCN, NIH Roadmap, qHTS, NCGC
For `Clc1ccc(Cl)c(Cl)c1Cl`, the Potency was > 92 µM (inactive).
With `CC(O)CC(C)O` (stereo not given) the Potency was > 92 µM (inactive).
In the case of `NS(=O)(=O)O`, the Potency is reported as > 92 µM (inactive).
With `Cc1ccc2oc(=O)ccc2c1` the Potency was > 92 µM (inactive).
With `OC(CCl)CCl` the Potency was > 92 µM (inactive).
In the case of `CC(=O)OCCC(C)C`, the Potency is reported as > 92 µM (inactive).
With `CCCCC(CC)C(=O)O` (stereo not given) the Potency was > 92 µM (inactive).
For `NC=O`, the Potency was > 92 µM (inactive).
For `NC(=O)c1ccccc1[N+](=O)[O-]`, the Potency was > 92 µM (inactive).
For `CC(C)=C1CCC(C)CC1=O` (stereo not given), the Potency was > 92 µM (inactive).
For `CCCCCCCN`, the Potency was > 92 µM (inactive).
For `O=C(O)CNC(=O)c1ccc(CO)o1`, the Potency was > 92 µM (inactive).
In the case of `CSc1ccc(C=O)cc1`, the Potency is reported as > 92 µM (inactive).
With `CCCCCCCCN` the Potency was > 92 µM (inactive).
With `O=C(Cl)c1cccc([N+](=O)[O-])c1` the Potency was > 92 µM (inactive).
For `O=C(O)c1ccc(C(=O)O)cc1`, the Potency was > 92 µM (inactive).
For `Nc1cccc(N)c1`, the Potency was > 92 µM (inactive).
With `Nc1cccc(C(F)(F)F)c1` the Potency was > 92 µM (inactive).
In the case of `CN(C)c1cccc(O)c1`, the Potency is reported as > 92 µM (inactive).
With `C/C=C1\CC2C=CC1C2` (stereo not given) the Potency was > 92 µM (inactive).
With `Cc1ccccc1C(=O)O` the Potency was > 92 µM (inactive).
With `CCNS(=O)(=O)c1ccc(C)cc1` the Potency was > 92 µM (inactive).
In the case of `CCCCC(=O)N(C)C`, the Potency is reported as > 92 µM (inactive).
For `O=[N+]([O-])c1ccc(Cl)cc1Cl`, the Potency was > 92 µM (inactive).
For `Cc1ccc(C)o1`, the Potency was > 92 µM (inactive).
For `CC(=O)Nc1cccc(N)c1`, the Potency was > 92 µM (inactive).
For `c1ccc(Oc2ccccc2)cc1`, the Potency was > 92 µM (inactive).
With `Cc1ccc(C(=O)O)cc1` the Potency was > 92 µM (inactive).
With `Cc1cccc(C(=O)O)c1[N+](=O)[O-]` the Potency was > 92 µM (inactive).
In the case of `CC(N)CN` (stereo not given), the Potency is reported as > 92 µM (inactive).
With `BrC/C=C/CBr` the Potency was > 92 µM (inactive).
In the case of `O=C(O)c1ccccc1[N+](=O)[O-]`, the Potency is reported as > 92 µM (inactive).
For `O=C(Cl)c1ccccc1[N+](=O)[O-]`, the Potency was > 92 µM (inactive).
With `Nc1cccc(S(=O)(=O)O)c1` the Potency was > 92 µM (inactive).
For `Oc1c(Cl)ccc(Cl)c1Cl`, the Potency was > 92 µM (inactive).
With `C=Cc1ccccn1` the Potency was > 92 µM (inactive).
In the case of `CO[Si](CCCNCCC[Si](OC)(OC)OC)(OC)OC`, the Potency is reported as > 92 µM (inactive).
With `CCC(C)O` (stereo not given) the Potency was > 92 µM (inactive).
In the case of `N#CC1(O)CCCCC1`, the Potency is reported as > 92 µM (inactive).
With `CC(O)COC(C)(C)C` (stereo not given) the Potency was > 92 µM (inactive).
